Source: PubChem
GAA850 FXN act – increases GAA850 frataxin promoter reporter activity; HEK293 lucGAA850 FXN promoter luciferase reporter, 24 h; percent of 10 µM SAHA response; activation, % at 6 µM; 360,000 tested, 0.56% active; AID 540364;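 active = activation above the average of all compounds screened plus 3 SD, cutoff fixed separately per campaign, cut at about 7.5% in these data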
MITF TRPM1 HTS – MITF TRPM1 promoter activation in melanoma cells; activation, % at 12.5 µM; 300,000 tested, 0.75% active; SK-MEL-5 TRPM1-promoter luciferase, 24 h; % of positive control, neutral wells = 0; AID 588334;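 active = mean activation of at least 80% with every replicate also reaching 80%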
Wnt act – activates Wnt/beta-catenin signaling in a reporter cell assay. 300,000 tested, 1.2% active. activator, plate reader. activation, % at 9.35 µM; in the data active = activation above about 30%, passing the limit was not always enough
AHR activator – human AHR activation; AHR-responsive luciferase reporter cells, luminescence; P35869; 320,000 tested, 2.5% active; AID 2796; activation, % at 5 µM; in the data active = activation above about 47%
esBAF inh – inhibitors of esBAF chromatin remodeling in mouse ES cells. Bmi1-luciferase knock-in reporter, 24 h; 100% = twice the neutral-well signal. reporter increase, % at 12.5 µM. 350,000 tested, 2% active. AID 602393; in the data active = activation above about 40%;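 also: a rise in the Bmi1 reporter signal indicates esBAF inhibition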
AHR act cf – human AHR activation, confirmation; shares compounds with AHR activator; human cells, AHR-responsive luciferase reporter, luminescence; activation, % at 9 µM; 2,300 tested, 87% active; AID 2845; in the data active = activation above about 49%;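 also: HepG2 hepatoma cells carrying a DRE-driven firefly luciferase reporter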
PXR act counter – PXR activation, counter-screen for AHR activators; shares compounds with AHR activator; cell-based PXR reporter, luciferase luminescence; activation, % at 11.6 µM; 2,300 tested, 88% active; AID 434939; in the data active = activation above about 11%;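 also: human hepatoma DPX-2 cells expressing full-length human PXR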
Target sequence (O75469 whole entry, looked up): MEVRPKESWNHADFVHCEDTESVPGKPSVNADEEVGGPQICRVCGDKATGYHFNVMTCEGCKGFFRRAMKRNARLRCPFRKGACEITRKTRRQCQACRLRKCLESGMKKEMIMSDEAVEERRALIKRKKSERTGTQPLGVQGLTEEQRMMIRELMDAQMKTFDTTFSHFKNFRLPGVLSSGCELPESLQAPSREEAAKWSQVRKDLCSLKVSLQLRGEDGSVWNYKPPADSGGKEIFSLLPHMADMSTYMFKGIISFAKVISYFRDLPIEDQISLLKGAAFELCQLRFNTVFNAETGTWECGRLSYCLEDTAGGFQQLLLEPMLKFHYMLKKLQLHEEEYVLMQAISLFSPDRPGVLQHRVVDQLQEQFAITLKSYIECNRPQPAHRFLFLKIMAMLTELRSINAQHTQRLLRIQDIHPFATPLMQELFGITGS
A number is an active result. Hits are enriched below; roughly 4.2% of the tested compounds scored in any of these assays.

For N#C/C(=C/c1cccs1)c1nc2ccccc2[nH]1 the results were GAA850 FXN act inactive, MITF TRPM1 HTS inactive, AHR activator 117.3, esBAF inh 133.8, AHR act cf 125.0 and PXR act counter 22.4.
CCC(Oc1ccccc1OC)C(=O)Nc1ccc2c(c1)OCO2 (stereo unspecified) was read as GAA850 FXN act inactive, MITF TRPM1 HTS inactive, Wnt act inactive, AHR activator 115, esBAF inh inactive, AHR act cf 115 and PXR act counter 56.
Screening C=CCc1c(C)nc(SC)nc1Nc1ccc(C(C)=O)cc1 returned GAA850 FXN act inactive, MITF TRPM1 HTS inactive, Wnt act inactive, AHR activator 82.6, esBAF inh inactive, AHR act cf 73.0 and PXR act counter 119.6.
`CN1/C(=C\C(=O)c2cccs2)C(C)(C)c2ccccc21` gave GAA850 FXN act inactive, MITF TRPM1 HTS inactive, Wnt act inactive, AHR activator inactive and esBAF inh inactive.
For S=c1nc2ccccc2c2nc(-c3ccccc3)[nH]n12 the results were GAA850 FXN act inactive, AHR activator 106.4, esBAF inh inactive, AHR act cf 129.4 and PXR act counter 22.6.
Screening COc1ccc(-c2ccc(C(=O)Nc3ccc(OC)nc3)c3occc23)c(C)c1 returned GAA850 FXN act inactive, Wnt act inactive and esBAF inh inactive.
`O=C(Nc1ccc(C(F)(F)F)cc1)c1ccc2nc[nH]c2c1` gave GAA850 FXN act inactive, MITF TRPM1 HTS inactive, Wnt act inactive, AHR activator 106, esBAF inh inactive, AHR act cf 98 and PXR act counter 10.
For O=C(Nc1ccc2c(c1)CCC2)Nc1ccc2c(c1)OCO2 the results were GAA850 FXN act inactive, MITF TRPM1 HTS inactive, Wnt act 50, AHR activator 85, esBAF inh 53, AHR act cf 52 and PXR act counter 43.
CCCC(=O)Nc1nnc(/C=C/c2ccccc2)s1 was read as GAA850 FXN act inactive, MITF TRPM1 HTS inactive, Wnt act inactive, AHR activator inactive and esBAF inh inactive.
Cc1cc(OCc2cc(C(=O)N(C)CCOc3ccccc3)no2)cc(C)c1Cl was read as GAA850 FXN act inactive, MITF TRPM1 HTS inactive, Wnt act inactive, AHR activator inactive and esBAF inh inactive.
Screening O=C1C=C(c2ccc(Br)c3ccccc23)C[C@@H](c2ccc3c(c2)OCO3)C1 returned GAA850 FXN act inactive, MITF TRPM1 HTS inactive, Wnt act inactive, AHR activator 89, esBAF inh inactive, AHR act cf 95 and PXR act counter 32.
`O=C(Nc1ccc2c(c1)OCO2)N1CCN(c2ccccc2)CC1` gave GAA850 FXN act inactive, MITF TRPM1 HTS inactive, Wnt act inactive, AHR activator inactive and esBAF inh inactive.
For Cc1occc1C(=O)N/N=C/c1c[nH]c2ccccc12 the results were GAA850 FXN act inactive, MITF TRPM1 HTS inactive, Wnt act inactive, AHR activator 123, esBAF inh 50, AHR act cf 112 and PXR act counter 23.
Screening O=C(Nc1cccc(Cl)c1Cl)c1ccccc1OCC(=O)N1CCOCC1 returned GAA850 FXN act inactive, MITF TRPM1 HTS inactive, Wnt act inactive, AHR activator 82.3, esBAF inh inactive, AHR act cf 89.4 and PXR act counter 49.3.
`CCCCn1nnnc1SCC(=O)Nc1ccc2c(c1)OCO2` gave GAA850 FXN act inactive, MITF TRPM1 HTS inactive, AHR activator 90.2, esBAF inh inactive, AHR act cf 82.1 and PXR act counter 30.1.
Nc1c(Cl)cc(C2=NCCn3c2c2ccccc2[n+]3[O-])cc1Cl was read as GAA850 FXN act inactive, MITF TRPM1 HTS inactive, Wnt act inactive, AHR activator 85, esBAF inh inactive, AHR act cf 101 and PXR act counter 20.
Cc1ccccc1OCC(=O)OCC(=O)c1cc(C)n(C2CC2)c1C was read as GAA850 FXN act inactive, MITF TRPM1 HTS inactive, Wnt act inactive and esBAF inh inactive.
For CNC[C@@H]1Oc2ccc(NC(=O)Nc3ccc(C(F)(F)F)cc3)cc2CC(=O)N([C@H](C)CO)C[C@H]1C the results were esBAF inh inactive.
COc1ccc(Cl)cc1NC(=O)c1noc2c1CCCC2 was read as GAA850 FXN act inactive, MITF TRPM1 HTS inactive, Wnt act inactive, AHR activator inactive and esBAF inh inactive.
`Cc1nc(NCCOc2ccccc2)sc1C(=O)Nc1ccccc1` gave GAA850 FXN act inactive, Wnt act inactive, AHR activator 88, AHR act cf 145 and PXR act counter 47.
For OCCC#Cc1c(-c2ccsc2)sc2ccccc12 the results were GAA850 FXN act inactive, MITF TRPM1 HTS inactive, Wnt act inactive, AHR activator 85.8, esBAF inh inactive, AHR act cf 62.0 and PXR act counter 12.9.
`Cc1cc2nc(N3C(=O)CNC3=S)sc2cc1C` gave GAA850 FXN act inactive, MITF TRPM1 HTS inactive, Wnt act inactive, AHR activator inactive and esBAF inh inactive.
Screening Cc1c(NS(=O)(=O)c2cc(C(=O)NCc3ccco3)cc(Cl)c2Cl)c(=O)n(-c2ccccc2)n1C returned GAA850 FXN act inactive, MITF TRPM1 HTS inactive, Wnt act inactive, AHR activator 96.7, AHR act cf 101.9 and PXR act counter 200.9.
`C[C@@H](O)C#Cc1cnc2c(c1)C(=O)N([C@@H](C)CO)C[C@H](C)[C@@H](CN(C)C(=O)Cc1ccccn1)O2` gave esBAF inh inactive.
Cc1ccc(-n2cc(C(=O)c3ccc(N4CCN(C)CC4)cc3)nn2)cc1Cl was read as GAA850 FXN act inactive, MITF TRPM1 HTS inactive, Wnt act inactive, AHR activator 90, esBAF inh inactive, AHR act cf inactive and PXR act counter 15.
`C[C@@H]1CN([C@@H](C)CO)C(=O)c2cc(C#CC3CC3)cnc2O[C@@H]1CN(C)S(C)(=O)=O` gave esBAF inh inactive.
C(=N\n1cnnc1)/c1ccc2c(c1)OCO2 was read as GAA850 FXN act inactive, MITF TRPM1 HTS inactive, Wnt act inactive, AHR activator inactive and esBAF inh inactive.
`O=[N+]([O-])c1cccc(NC(=S)Nc2nc(-c3ccccc3Cl)cs2)c1` gave GAA850 FXN act inactive, MITF TRPM1 HTS inactive, Wnt act inactive, AHR activator 87, esBAF inh inactive, AHR act cf 56 and PXR act counter 23.
`C[C@@H]1CCCCO[C@H](CN(C)Cc2ccc(C(F)(F)F)cc2)[C@H](C)CN([C@H](C)CO)C(=O)c2cc(NS(C)(=O)=O)ccc2O1` gave esBAF inh inactive.
For COc1ccccc1C(=O)Nc1cccc(SC)c1 the results were GAA850 FXN act inactive, MITF TRPM1 HTS inactive, Wnt act inactive, AHR activator 83, AHR act cf 85 and PXR act counter 23.
`COc1cccc(NC(=O)Nc2ccc3c(c2)OCO3)c1` gave GAA850 FXN act inactive, MITF TRPM1 HTS inactive, Wnt act 40, AHR activator 110, esBAF inh 61, AHR act cf 65 and PXR act counter 38.
